We go through 15 molecules from PubChem BioAssay (NCATS).

The target of experiment [1] is Aldehyde dehydrogenase, mitochondrial (Homo sapiens) (UniProt P05091). Description: qHTS for Inhibitors of the Aldehyde Dehydrogenase Family (ALDH2) Primary screen (AID 2061308). Note: nearly all actives have a fitted effect of over 55% in size. Particulars: ALDH2 enzyme inhibition qHTS, 1536-well; series mostly up to 56 µM.
For experiment [2], the target named is Retinaldehyde dehydrogenase 3 (Homo sapiens) (UniProt P47895). Description: qHTS for Inhibitors of the Aldehyde Dehydrogenase Family (ALDH1A3) Primary screen (AID 2061315). To be noted: ALDH inhibition qHTS; series mostly up to 56 µM.

Each structure is given as a SMILES string. Inconclusive results are not listed. Entries that show only a call come without a potency. Active and inactive are the calls of the source. Calls come from the whole dose curve; as a rule, active = well fitted curve in the direction sought with a large enough effect; inconclusive = small, poorly fitted or top-dose-only effect, or another doubt; inactive = no such curve, though single readings can be large; an effect the other way counts as inactive or inconclusive.

`O=C1CCCC2=C1C(c1[nH]ncc1Cl)NC(=NCCc1cccnc1)N2` (stereo not given): the Potency result in experiment [1] and in experiment [2] was “inactive” each time.
Regarding `NC(=O)c1c(NC(=O)C2CCCO2)sc2c1CCCC2` (stereo not given), the Potency entry in experiment [1] and in experiment [2] was “inactive” each time.
On to `CC(=O)N1CCCc2cc(S(=O)(=O)Nc3ccc(C)c(C)c3)ccc21`, for which the Potency result in experiment [1] and in experiment [2] was “inactive” each time.
As for `O=C(O)c1ccc(O)c2ncc(-c3cccc(N4CCOCC4)c3)cc12`, the Potency entry in experiment [1] and in experiment [2] was “inactive” in each case.
As to `Cc1c(P(=S)(c2ccccc2)c2ccccc2)c2ccccc2n1C(=O)NCc1ccc(F)cc1`, the Potency result in experiment [1] and in experiment [2] was “inactive” each time.
`CCOC(=O)C1CCN(C(=O)C(C)(C)NC(=O)Nc2ccc(F)c(F)c2)CC1`: the Potency result in experiment [1] and in experiment [2] was “inactive” each time.
Take `Cc1ccc(CNc2ncnc3ccc(-c4ccc(C(=O)N(C)C)o4)cc23)o1`: the Potency entry in experiment [1] and in experiment [2] was “inactive” throughout.
Consider `O=C(NCCc1ccc2c(c1)OCO2)c1cc2sccc2[nH]1`, for which the Potency entry in experiment [1] and in experiment [2] was “inactive” throughout.
For `Cc1cccc(-c2nnc(C)n2CCCn2ccnc2)c1N`, the Potency result in experiment [1] and in experiment [2] was “inactive” throughout.
Consider `Cc1csc(CNc2ncnc3ccc(-c4ccc5c(c4)OCO5)cc23)c1`, for which the Potency entry in experiment [1] and in experiment [2] was “inactive” each time.
Turning to `N#Cc1nc(Nc2ccc(Br)cc2)nc(NC2CCCC2)n1`, the Potency result in experiment [1] and in experiment [2] was “inactive” each time.
For `Cc1ccc(C)c(SC2CS(=O)(=O)c3ccccc32)c1` (stereo not given), the Potency entry in experiment [1] and in experiment [2] was “inactive” throughout.
Take `NC(=O)C1CCN(c2nc(-c3ccccc3Cl)cs2)CC1`: the Potency result in experiment [1] and in experiment [2] was “inactive” throughout.
On to `O=C(CNC(=O)c1ccc(Cl)c(C(F)(F)F)c1)OC(C(=O)Nc1cc(C(F)(F)F)ccc1Cl)c1ccccc1` (stereo not given), for which the Potency entry in experiment [1] and in experiment [2] was “inactive” in each case.
Consider `CN(Cc1nccs1)S(=O)(=O)c1ccc(Nc2nc(-c3ccccc3)cs2)cc1`, for which the Potency entry in experiment [1] and in experiment [2] was “inactive” throughout.
